Measurements: PubChem BioAssay AID1159580 (chemical genetic matrix, 2015)
Among all 5,500 compounds or so, about 2,000 (36%) were called active. Roughly 18% stayed inconclusive and do not appear here. Cut-off read from the data, not from the text of the source: active = normalized growth mostly below about 0.91 (no sharp cut-off); inconclusive = no clear call, values can overlap the other calls; inactive = mostly above about 0.92. Some of the results follow.

Test: chemical genetic growth profiling, strain panel (AID 1159580);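 note: tested at 20 µM; growth read once vehicle control cultures reached saturation at 30 °C; 1 = growth at the plate median or of vehicle wells; lower values mean less growth of the strain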
Conditions: growth OD

Measured: normalized growth

O=C(O)c1cc(=O)c(O)c2c(O)c(O)ccc2c1
inactive: S. cerevisiae deletion strains, locus YJR075W, strain HOC1, stronger effect = lower value 1.04 | S. cerevisiae deletion strains, locus YKL009W, strain mrt4, stronger effect = lower value 1.04 | S. cerevisiae deletion strains, locus YKL068W, stronger effect = lower value 1.01 | S. cerevisiae deletion strains, locus YKL085W, strain MDH1 (second series), stronger effect = lower value 1.02 | S. cerevisiae deletion strains, locus YKL085W, strain MDH1, stronger effect = lower value 1.02 | S. cerevisiae deletion strains, locus YKL160W, strain elf1, stronger effect = lower value 1.02 | S. cerevisiae deletion strains, locus YKL190W, strain CNB1, stronger effect = lower value 1 | S. cerevisiae deletion strains, locus YKR001C, strain vps1, stronger effect = lower value 1.01 | S. cerevisiae deletion strains, locus YKR026C, strain gcn3, stronger effect = lower value 0.965 | S. cerevisiae deletion strains, locus YKR091W, strain srl3, stronger effect = lower value 0.998 | S. cerevisiae deletion strains, locus YLL001W, strain dnm1, stronger effect = lower value 1 | S. cerevisiae deletion strains, locus YLL026W, stronger effect = lower value 0.992 | S. cerevisiae deletion strains, locus YLL041C, strain sdh2, stronger effect = lower value 0.993 | S. cerevisiae deletion strains, locus YLR027C, strain aat2, stronger effect = lower value 0.998 | S. cerevisiae deletion strains, locus YLR039C, strain RIC1, stronger effect = lower value 1.04 | S. cerevisiae deletion strains, locus YLR058C, strain SHM2, stronger effect = lower value 1.01 | S. cerevisiae deletion strains, locus YLR102C, strain apc9, stronger effect = lower value 1.01 | S. cerevisiae deletion strains, locus YLR113W, strain HOG1, stronger effect = lower value 1 | S. cerevisiae deletion strains, locus YLR221C, strain rsa3, stronger effect = lower value 1.03 | S. cerevisiae deletion strains, locus YLR258W, strain gsy2, stronger effect = lower value 0.993 | S. cerevisiae deletion strains, locus YLR262C, strain YPT6 (second series), stronger effect = lower value 0.942 | S. cerevisiae deletion strains, locus YLR262C, strain YPT6, stronger effect = lower value 0.971 | S. cerevisiae deletion strains, locus YLR268W, strain sec22, stronger effect = lower value 0.987 | S. cerevisiae deletion strains, locus YLR320W, strain mms22, stronger effect = lower value 1 | S. cerevisiae deletion strains, locus YLR330W, strain CHS5, stronger effect = lower value 1 | S. cerevisiae deletion strains, locus YLR342W, strain FKS1 (second series), stronger effect = lower value 1 | S. cerevisiae deletion strains, locus YLR342W, strain FKS1, stronger effect = lower value 0.996 | S. cerevisiae deletion strains, locus YLR357W, strain rsc2, stronger effect = lower value 0.943 | S. cerevisiae deletion strains, locus YLR370C, strain arc18, stronger effect = lower value 0.998 | S. cerevisiae deletion strains, locus YLR371W, strain rom2, stronger effect = lower value 1.03 | S. cerevisiae deletion strains, locus YLR384C, strain iki3, stronger effect = lower value 1.01 | S. cerevisiae deletion strains, locus YLR418C, strain cdc73, stronger effect = lower value 0.946 | S. cerevisiae deletion strains, locus YML016C, strain PPZ1, stronger effect = lower value 0.991 | S. cerevisiae deletion strains, locus YML032C, strain rad52, stronger effect = lower value 1.05 | S. cerevisiae deletion strains, locus YML120C, strain ndi1, stronger effect = lower value 1.01 | S. cerevisiae deletion strains, locus YML124C, strain tub3, stronger effect = lower value 1.01 | S. cerevisiae deletion strains, locus YMR058W, strain fet3, stronger effect = lower value 0.99 | S. cerevisiae deletion strains, locus YMR078C, strain ctf18, stronger effect = lower value 1.03 | S. cerevisiae deletion strains, locus YMR125W, strain sto1, stronger effect = lower value 0.987 | S. cerevisiae deletion strains, locus YMR129W, stronger effect = lower value 1.01 | S. cerevisiae deletion strains, locus YMR205C, strain PFK2, stronger effect = lower value 0.988 | S. cerevisiae deletion strains, locus YMR223W, strain ubp8, stronger effect = lower value 1.05 | S. cerevisiae deletion strains, locus YMR231W, strain pep5, stronger effect = lower value 0.997 | S. cerevisiae deletion strains, locus YMR263W, strain SAP30, stronger effect = lower value 0.999 | S. cerevisiae deletion strains, locus YMR307W, strain GAS1, stronger effect = lower value 1.04 | S. cerevisiae deletion strains, locus YNL067W, strain RPL9B, stronger effect = lower value 1 | S. cerevisiae deletion strains, locus YNL071W, strain lat1, stronger effect = lower value 1 | S. cerevisiae deletion strains, locus YNL128W, strain TEP1, stronger effect = lower value 0.972 | S. cerevisiae deletion strains, locus YNL153C, strain GIM3, stronger effect = lower value 0.98 | S. cerevisiae deletion strains, locus YNL183C, strain NPR1, stronger effect = lower value 0.907 | S. cerevisiae deletion strains, locus YNL209W, strain ssb2, stronger effect = lower value 1 | S. cerevisiae deletion strains, locus YNL233W, strain BNI4, stronger effect = lower value 0.989 | S. cerevisiae deletion strains, locus YNL248C, strain rpa49, stronger effect = lower value 1.04 | S. cerevisiae deletion strains, locus YNL250W, strain rad50, stronger effect = lower value 1.01 | S. cerevisiae deletion strains, locus YNL271C, strain bni1, stronger effect = lower value 0.999 | S. cerevisiae deletion strains, locus YNL298W, strain CLA4, stronger effect = lower value 1.01 | S. cerevisiae deletion strains, locus YNL307C, strain MCK1, stronger effect = lower value 1.04 | S. cerevisiae deletion strains, locus YNL322C, strain KRE1 (second series), stronger effect = lower value 0.981 | S. cerevisiae deletion strains, locus YNL322C, strain KRE1, stronger effect = lower value 1.01 | S. cerevisiae deletion strains, locus YNR049C, strain mso1, stronger effect = lower value 0.993 | S. cerevisiae deletion strains, locus YNR052C, strain pop2, stronger effect = lower value 1.02 | S. cerevisiae deletion strains, locus YOL006C, strain TOP1, stronger effect = lower value 0.984 | S. cerevisiae deletion strains, locus YOL012C, strain htz1 0.622 | S. cerevisiae deletion strains, locus YOL147C, strain pex11, stronger effect = lower value 1.01 | S. cerevisiae deletion strains, locus YOR001W, strain rrp6, stronger effect = lower value 1 | S. cerevisiae deletion strains, locus YOR061W, strain CKA2, stronger effect = lower value 0.995 | S. cerevisiae deletion strains, locus YOR069W, strain VPS5, stronger effect = lower value 1 | S. cerevisiae deletion strains, locus YOR070C, strain gyp1, stronger effect = lower value 1 | S. cerevisiae deletion strains, locus YOR080W, strain dia2, stronger effect = lower value 0.986 | S. cerevisiae deletion strains, locus YOR083W, strain WHI5, stronger effect = lower value 1.02 | S. cerevisiae deletion strains, locus YOR106W, strain vam3, stronger effect = lower value 1.04 | S. cerevisiae deletion strains, locus YOR136W, strain idh2, stronger effect = lower value 1.02 | S. cerevisiae deletion strains, locus YOR144C, strain elg1, stronger effect = lower value 1.01 | S. cerevisiae deletion strains, locus YOR184W, strain ser1, stronger effect = lower value 1.1 | S. cerevisiae deletion strains, locus YOR231W, strain MKK1, stronger effect = lower value 0.987 | S. cerevisiae deletion strains, locus YOR265W, strain rbl2, stronger effect = lower value 0.993 | S. cerevisiae deletion strains, locus YOR270C, strain vph1, stronger effect = lower value 1.01 | S. cerevisiae deletion strains, locus YOR290C, strain snf2, stronger effect = lower value 0.947 | S. cerevisiae deletion strains, locus YOR316C, strain cot1, stronger effect = lower value 1.02 | S. cerevisiae deletion strains, locus YPL051W, strain arl3, stronger effect = lower value 1 | S. cerevisiae deletion strains, locus YPL055C, strain LGE1, stronger effect = lower value 0.964 | S. cerevisiae deletion strains, locus YPL078C, strain atp4, stronger effect = lower value 1.02 | S. cerevisiae deletion strains, locus YPL106C, strain sse1, stronger effect = lower value 0.964 | S. cerevisiae deletion strains, locus YPL240C, strain hsp82, stronger effect = lower value 1 | S. cerevisiae deletion strains, locus YPL241C, strain CIN2, stronger effect = lower value 1.01 | S. cerevisiae deletion strains, locus YPL256C, strain CLN2, stronger effect = lower value 0.968 | S. cerevisiae deletion strains, locus YPR119W, strain clb2, stronger effect = lower value 1.01 | S. cerevisiae deletion strains, locus YPR141C, strain kar3, stronger effect = lower value 1.01 | S. cerevisiae deletion strains, locus YPR163C, strain tif3, stronger effect = lower value 1.02 | S. cerevisiae deletion strains, locus YPR167C, strain met16, stronger effect = lower value 1.01 | S. cerevisiae deletion strains, strain wtn01, stronger effect = lower value 0.998 | S. cerevisiae strains, strain wild type, stronger effect = lower value 1
